Molecules are shown by their SMILES. The campaign covered roughly 400,000 compounds. About 13,000 (3.2%) were called active. Another 18% or so got no clear call; they are omitted. Calls follow the shape of the dose curve; as a rule, active = well fitted cell-killing curve with a large enough effect; inconclusive = small, poorly fitted or top-dose-only effect, or effect the other way; inactive = flat fitted curve, though single readings scatter. The entries come from a sample that favours actives as a whole. A call without a number means that no potency is given here.
Potency is read from the fitted curve at half-maximal effect.

A short description of this assay: qHTS assay for MDR1-selective chemotherapeutics: Primary screen using the drug-selected MDR subline cells KB-V1. Also: nearly all actives have a fitted effect of over 60% in size. Conditions: KB-V1 MDR cells viability, CellTiter-Glo, 72 h; series mostly up to 46.1 µM. The text has this:
A prime difficulty in effectively treating cancer is the development of cellular resistance to multiple structurally unrelated anticancer drugs, a phenomenon known as multidrug resistance (MDR). […] Numerous strategies to overcome P-gp-mediated MDR have been explored, including the design of drugs that evade recognition and efflux, and development of inhibitors to block efflux and restore drug accumulation. […] An alternative approach is to exploit resistance by identifying drugs that target MDR cells over the non-resistant parental cells from which they were selected. […] The development of MDR1-selective agents represents a new strategy for resolving multidrug resistance, as it remains a long-standing clinical challenge for cancer chemotherapy.
Our goal is to identify compounds that selectively kill P-gp-expressing MDR cells. We will identify MDR1-selective compounds by comparing toxicity of compounds in the screening library against parental, drug-naive (KB-3-1) adenocarcinoma cells as well as their drug-selected MDR sub-line (KB-V1). The differential toxicity of compounds against these two cell lines will be used to identify MDR1-selective compounds, whose cytotoxicity is potentiated, rather than diminished, by P-gp expression. This assay will be utilized to conduct a quantitative high-throughput screen (qHTS) in collaboration with the NIH Chemical Genomics Center to identify selective agents, and probe hits arising from the screen will be validated using secondary assays and characterized through a well-established follow-up research program. This screen was run against the entire NCGC library collection of about 400,000 compounds.
NIH Molecular Libraries Probe Production Network [MLPCN]
NIH Chemical Genomics Center [NCGC]
PI: Michael Gottesman, National Cancer Institute, NIH
Briefly, 5 microL of media containing either KB-V1 cells (columns 1-2, 4-48) are dispensed into Greiner white, treated solid-bottom 1536-well assay plates (media-only control is added to column 3). Compounds are then transferred via Kalypsys pin tool equipped with 1536-pin array (10 nL slotted pins, V&P Scientific, San Diego, CA). Following addition of compound, the plates are incubated at 37 degrees C for 72 hours. CellTiter-Glo (2.5 µL/well) is then added, and the plates are read in a ViewLux reader (Perkin-Elmer, clear luminescence filter, 1 second exposure, 1x binning) following a 10 minute incubation. All cells are dispensed in DMEM phenol-red free media containing 10% FBS.
Library plates were screened starting from the lowest and proceeding to the highest concentration. Vehicle-only plates, with DMSO being pin-transferred to columns 5-48, will be inserted uniformly at the beginning and the end of each library in order to monitor and record any shifts in the background, which can be affected by reagent dispensers or loss in enzyme activity over time. Screening data will be corrected, normalized, and concentration-effect relationships will be derived by using publicly-available NCGC, NCATS curve fitting algorithms (http://ncgc.nih.gov/pub/openhts).
(In general: Quantitative high-throughput screening tests each substance at several concentrations.)
In the case of `COc1ccc(C)cc1-n1c(-c2ccc(C)cc2)cc2c1CC(C)(C)CC2=O`, the Potency result is “inactive”.
With `COc1cc(C(=O)NNC(=O)c2ccc(S(=O)(=O)N3CCCCC3)cc2)cc(OC)c1OC` the entry was “inactive”; with `Cc1nn(CC(=O)Nc2ccc(N(C)C)cc2)c(C)c1[N+](=O)[O-]`, “inactive”.
Then `Cc1ccc(C)c(N2CCN(C(=O)CCCCn3c(=O)[nH]c4ccccc4c3=O)CC2)c1`, with 6.51 µM (active); and `C[C@@H]1CN([C@@H](C)CO)C(=O)CCCn2cc(nn2)CO[C@H]1CN(C)S(=O)(=O)c1ccc(-n2cccn2)cc1`, with “inactive”; and `COc1ccc(C2CC(c3cccs3)=NN2C(=O)CCC(=O)O)cc1OC` (centres undefined), with “inactive”.
As for `COc1cc(OC)c2c(-c3cccc(-c4cccc(N)c4)c3)cc(=O)oc2c1`, the Potency is 7.31 µM (active).
Then `COc1ccc(-c2c(C)cc3oc(=O)cc(-c4ccccc4)c3c2C)cc1OC`, with “inactive”; and `CC(=O)Nc1ccc2c3c(ccc([N+](=O)[O-])c13)CC2`, with “inactive”; and `COc1ccc2oc(-c3ccc(C)c(NC(=O)c4sc5ccccc5c4Cl)c3)nc2c1`, with “inactive”.
As for `COc1cc(OC)cc(C(=O)NCCc2csc3nc(-c4ccccc4F)nn23)c1`, the Potency entry is “inactive”.
`COc1ccc(CNC(=O)c2cc3c(-c4ccccc4F)nn(C)c3s2)c(OC)c1`: the Potency entry is “inactive”.
`COc1cccc(NC(=O)CN(C)C(=O)Cc2ccc(Cl)cc2Cl)c1`: the Potency result was “inactive”.
Then `C=CCOc1cccc(C2C(C(=O)c3ccc(C)o3)=C(O)C(=O)N2CCN2CCOCC2)c1` (centres undefined), with “inactive”; and `CCCn1c(=N)n(CC(=O)c2ccc(Cl)c(Cl)c2)c2ccccc21`, with “inactive”.
In the case of `Cc1ccc(/C=N/NC(=O)CSc2nc3ccccc3o2)cc1`, the Potency result is “inactive”.
With `COc1ccc(C(=O)N2CCCCC2c2cc(C(=O)Nc3ccccc3)no2)cc1` (centres undefined) the entry was “inactive”; with `O=C(CN1c2ccccc2S(=O)(=O)c2ccccc21)Nc1cccc(C(F)(F)F)c1`, “inactive”; with `CCOP(=O)(OCC)C(Nc1cccc(C)c1)c1ccc(F)cc1` (centres undefined), 16.4 µM (active).
`COc1ccc(CC(=O)Nc2ccc3c(c2)CCC3)cc1S(=O)(=O)N1CCOCC1`: the Potency entry is “inactive”.
Regarding `OC(c1cc(Cl)cc(Cl)c1)c1ncc(-c2ccccc2C(F)(F)F)[nH]1` (centres undefined), the Potency result is “inactive”.
As to `FC(F)(F)c1cccc(NC(=S)Nc2cccc(Cl)c2)c1`, the Potency result was “inactive”.
`CC1(C)OC(=O)C2=C(C[C@@H](C3CCCCC3)O[C@@H]2c2ccc(Cl)cc2)O1`: the Potency entry was “inactive”.
Then `O=C(CN(c1ccccc1)S(=O)(=O)c1ccc(Cl)cc1)Nc1ccccc1C(=O)N1CCCC1`, with 5.8 µM (active); and `CC(Nc1ccccc1)c1cccnc1` (centres undefined), with “inactive”.
On to `CCNC(=O)C1(C)CCCN(Cc2noc(-c3ccccc3OC)n2)C1` (centres undefined), for which the Potency result is “inactive”.
Take `COc1ccc(OC)c(NC(=O)c2cc(-c3cc(F)ccc3OCC3CCCO3)n[nH]2)c1` (centres undefined): the Potency result was “inactive”.
With `O=C(CNCc1ccc(F)cc1)Nc1ccccc1-c1ccccc1` the figure was 13 µM (active); with `COc1cc2nc(Cl)nc(NCCO)c2cc1OC`, “inactive”.
Then `N#Cc1ccc[n+](CC(=O)c2ccc(O)c(O)c2)c1`, with “inactive”; and `COCCNC(=O)C1C(=O)Nc2ccccc2C(=O)N1c1ccc2c(c1)OCCO2` (centres undefined), with “inactive”.
Then `Cn1nnnc1SCC(=O)Nc1cccc(S(=O)(=O)N2CCCCC2)c1`, with 20.6 µM (active).
As to `Nc1nc2c(ncn2[C@@H]2O[C@H](CNCc3ccc(OCCCN4CCOCC4)cc3)[C@@H](O)[C@H]2O)c(=O)[nH]1`, the Potency result is “inactive”.
Then `CC(=O)NC1=NN(C(C)=O)C(C)(c2ccc(C)cc2)S1` (centres undefined), with “inactive”.
With `Cc1ccc(C=O)cc1Cl` the entry was “inactive”; with `COc1ccc(C2=Nn3c(nnc3-c3ccccc3OC)SC2)cc1OC1CCCC1`, 5.8 µM (active); with `Nc1ncnc2c1ncn2[C@@H]1O[C@H](CNC(=O)[C@H](N)Cc2cccnc2)[C@@H](O)[C@H]1O`, “inactive”.
On to `Cc1ccc(S(=O)(=O)N2CCOCC2)cc1NC(=O)c1ccncc1`, for which the Potency result was “inactive”.
Then `CC1(C(=O)NS(=O)(=O)C2CC2)CCCN(C(=O)CSc2ccccc2)C1` (centres undefined), with “inactive”.
Then `CCCCn1c(CNC(=O)C23CC4CC(CC(C4)C2)C3)nnc1SCC(=O)Nc1ccc(C)cc1`, with “inactive”; and `CN(C)c1cccc2ccccc12`, with “inactive”.
Regarding `COC(=O)CCCCC1=CCC2C(=O)C=C(O)C2C1` (centres undefined), the Potency result is “inactive”.
With `CC[C@H]1CN2CCc3cc(OC)c(OC)cc3[C@@H]2C[C@@H]1C[C@H]1NCCc2cc(OC)c(OC)cc21` the figure was 5.17 µM (active); with `O=C1CCC(C(=O)OCC(=O)Nc2ccc(OC(F)F)cc2)=NN1`, “inactive”; with `COc1ccc(CN2C(=O)C(CC(=O)NCc3cccc4ccccc34)CC(C(=O)N3CCOCC3)=C2C)cc1` (centres undefined), “inactive”.
Consider `CCn1c(SCC(=O)Nc2ccccc2F)nc2c(c1=O)SC(C)C2` (centres undefined), for which the Potency entry was “inactive”.
As for `Cc1ccc(Nc2nnc(SCC(=O)c3cc4ccccc4o3)s2)cc1C`, the Potency is 20.6 µM (active).
With `O=C(CCNC(=O)c1ccc(Br)cc1)NCC(c1ccco1)N1CCCCC1` (centres undefined) the entry was “inactive”.
With `O=C(c1ncn2c1c(=O)[nH]c1ccccc12)N1CCc2ccccc2C1`, the Potency entry was “inactive”.
